These results are taken from PubChem BioAssay.

The nature of test [1]: inhibitors of TNFa-induced NFkB p65 translocation, primary screen, imaging, HUVEC, MLSMR starter and 10KST1 sets (AID 438;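 active means inhibition above 20% together with a positive visual image hit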;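 further: compound added about 3h40 before a 20 min TNFalpha stimulation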;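 on inhibition: signal is the nuclear over cytoplasmic p65 intensity ratio per well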). The following applies: HUVEC TNFa-induced p65 nuclear translocation; cell count: measured here: nuclei count (cytotoxicity indicator), at 2.08 µM; inhibition: at 2 µM, stronger effect = higher value, 0% TNFa-plus-vehicle, 100% no-TNFa wells.
A short description of test [2]: inhibitors of mutant huntingtin aggregation, primary screen, imaging, exon1htt(103Q)mCFP cells, high-content imaging (AID 483;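 active means visual image review flags a hit and inhibition of aggregation exceeds 20%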;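 further: compound exposure lasted 3 days before fixation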;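 on nuclei count: percent of the per-plate median nuclei count of sample wells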). The following applies: exon1htt(103Q)mCFP cell line, aggregate imaging, at 2 µM; inhibition of aggregation: stronger effect = higher value; nuclei count: measured here: cell count, toxicity.
Test [3] can be described thus: inhibitors of E-selectin induction by TNFa, primary screen, imaging, HUVEC, immunofluorescence, MLSMR starter and 10KST1 sets (AID 487;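 active means visually confirmed hit in the image check and inhibition above 20%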;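 on inhibition: signal is fraction of cell area covered by stained E-selectin grains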;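 on nuclei count: 100% = median nuclei count of all wells on the same plate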). The following applies: HUVEC TNFalpha-induced E-selectin immunofluorescence imaging, at 2 µM; inhibition: stronger effect = higher value; nuclei count: measured here: cell number, toxicity.
Test [4] addresses Voltage-gated potassium channel subunit beta-2 (Rattus norvegicus) (UniProt P62483). The test can be described thus: KvBeta enzyme negative modulators, primary screen, biochemical, NADPH fluorescence (AID 622;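 active means fluorescence slope higher than the sample average by over 3 SD, cut at about -0.22 in these data, passing the limit was not always enough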;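 further: slope of raw intensity against log time taken from 70 to 1610 s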). The following applies: recombinant KvBeta, 4-cyanobenzaldehyde reduction, at 10 µM, stronger effect = higher value.
The target is the same in test [5]. Put plainly: KvBeta positive modulators, primary screen, biochemical, NADPH fluorescence (AID 623;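 active means NADPH fluorescence slope more negative than the mean of all samples by about 3 SD, 99.7% confidence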;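 further: fluorescence intensity change per second fitted from 20 to 320 s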). The following applies: Recombinant KvBeta, NADPH fluorescence decrease slope, 10 min; at 10 µM; stronger effect = lower value.
Test [6] has as its target Alpha-2C adrenergic receptor (Homo sapiens) (UniProt P18825). Put plainly: modulators of alpha2C/GIRK thallium flux, primary screen, cell-based, HEK293 alpha2C/GIRK1/2 (AID 624;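 active means fluorescence slope after compound addition differing from the mean of all screened samples at 99.7% confidence, in either direction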;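 further: slope of fluorescence ratio to pre-addition baseline per second over 15 to 24 s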). The following applies: thallium flux BTC fluorescence, at 10 µM, actives lie on both sides.
Test [7] is described as follows: inhibitors of Sendai virus-induced IRF3 signaling, primary screen, TLR/RLR signaling modifier project, cell-based, Sendai virus stimulus, luciferase, 10K MLSCN set (AID 602276).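 Further: firefly luciferase from ISG56 promoter only with Renilla not read in this screen; 0% = Sendai virus plus DMSO and 100% = medium plus DMSO without virus.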 The following applies: HEK293 RL24 IRF3 luciferase reporter, at 10 µM, stronger effect = higher value.
A short description of test [8]: inhibitors of poly I:C-induced TLR3 signaling, primary screen, cell-based, poly I:C stimulus, luciferase, 10K MLSCN set (AID 602277;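 active means inhibition of the reporter signal at or above 50%; inactive means inhibition below 50%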). The following applies: HEK293-TLR3 RL24 IRF3 luciferase reporter, at 10 µM, stronger effect = higher value.

The source made the active and inactive calls.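 How the source made its calls, unless noted: active means inhibition at or above 50% at 10 µM; inactive means inhibition below 50%.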

Sequence of Voltage-gated potassium channel subunit beta-2 (Rattus norvegicus) (P62483 whole entry, looked up): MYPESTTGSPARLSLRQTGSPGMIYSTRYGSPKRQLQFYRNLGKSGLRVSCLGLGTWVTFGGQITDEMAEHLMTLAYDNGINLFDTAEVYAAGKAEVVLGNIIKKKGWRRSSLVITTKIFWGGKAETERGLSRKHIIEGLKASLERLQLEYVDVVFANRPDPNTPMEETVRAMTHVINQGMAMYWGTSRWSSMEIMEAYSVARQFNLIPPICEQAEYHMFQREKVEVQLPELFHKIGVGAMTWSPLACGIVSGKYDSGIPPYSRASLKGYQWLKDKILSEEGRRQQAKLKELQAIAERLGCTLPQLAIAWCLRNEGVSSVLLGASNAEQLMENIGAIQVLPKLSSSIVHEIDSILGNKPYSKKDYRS
Sequence of Alpha-2C adrenergic receptor (Homo sapiens) (P18825 whole entry, looked up): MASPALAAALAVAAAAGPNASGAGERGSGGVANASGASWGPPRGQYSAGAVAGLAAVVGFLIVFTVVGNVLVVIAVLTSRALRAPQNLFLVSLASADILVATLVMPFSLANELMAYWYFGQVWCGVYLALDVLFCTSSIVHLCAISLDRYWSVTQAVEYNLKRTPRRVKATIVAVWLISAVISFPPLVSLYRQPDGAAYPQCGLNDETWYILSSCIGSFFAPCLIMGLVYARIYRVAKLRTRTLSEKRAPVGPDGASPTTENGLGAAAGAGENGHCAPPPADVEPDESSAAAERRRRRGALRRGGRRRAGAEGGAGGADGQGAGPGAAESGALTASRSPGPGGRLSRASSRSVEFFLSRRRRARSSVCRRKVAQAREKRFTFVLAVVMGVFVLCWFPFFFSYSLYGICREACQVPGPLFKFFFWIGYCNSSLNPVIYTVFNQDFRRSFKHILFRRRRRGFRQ

The inhibition is the drop in the measured response relative to a control, in per cent. As to `O=C(Nc1cc(C(F)(F)F)ccc1Cl)C1CCN(c2nnc(-n3cccc3)s2)CC1`, the cell count in test [1] came to 329. Moreover, the inhibition in test [1] was -2.9% (inactive); in test [3] it was -114% (inactive); in test [7] it was 17.2% (inactive); in test [8], 9.28% (inactive). Moreover, the inhibition of aggregation in test [2] is 6.1% (inactive). For the same compound, the figures for the nuclei count in test [2] and in test [3] were 84.2% and 126%, respectively. Moreover, the fluorescence slope in test [4] is -0.39 (inactive). The NADPH fluorescence slope in test [5] was -5.6e-05 (inactive). For the same compound, the slope in test [6] was 0.00662 (inactive).
`CCOc1ccc(CCN2C(=O)C3C4C=CC(C4)C3C2=O)cc1OCC` (centres undefined): the cell count in test [1] turned out to be 626. Further, the inhibition in test [1] is 2.9% (inactive); in test [3], -51.4% (inactive); in test [7], 16.8% (inactive); in test [8], 36.6% (inactive). Besides, in test [2], the inhibition of aggregation was -33.6% (inactive). Also, the nuclei count in test [2] is 134%; in test [3] it was 112%. Besides, the fluorescence slope in test [4] is -0.551 (inactive). In addition, the NADPH fluorescence slope in test [5] is -1.1e-05 (inactive). Further, the slope in test [6] was 0.00791 (inactive).
As to `Cc1sc2nc(SCC(=O)N3CCN(CCO)CC3)n(-c3ccccc3)c(=O)c2c1C`, the cell count in test [1] was found to be 397. For the same compound, the inhibition is 7% (inactive) in test [1], -55% (inactive) in test [3], 16.8% (inactive) in test [7] and 31% (inactive) in test [8]. Moreover, the inhibition of aggregation in test [2] is -7.3% (inactive). For the same compound, the nuclei count worked out at 111% in test [2] and 121% in test [3]. Further, the fluorescence slope in test [4] is -0.456 (inactive). Besides, in test [5], the NADPH fluorescence slope is -4.5e-05 (inactive). For the same compound, the slope in test [6] is 0.00574 (inactive).
Take `COCc1cc(C)nc(Nc2ccc(C)cc2C)c1C#N`: in test [1], the cell count stood at 635. Besides, the inhibition in test [1] was -12.3% (inactive); in test [3] it was 24.1% (inactive); in test [7], -5.46% (inactive); in test [8], 12.7% (inactive). The inhibition of aggregation in test [2] is -34.1% (inactive). Further, the nuclei count in test [2] was determined as 113%; in test [3] it was 120%. Also, in test [4], the fluorescence slope is -0.461 (inactive). Also, the NADPH fluorescence slope in test [5] was 5.1e-08 (inactive). In test [6], the slope is 0.00615 (inactive).
With `Cn1c(C(=O)NCCC2=CCCCC2)cc2c(=O)n3ccccc3nc21`, in test [1], the cell count came out at 261. Also, the inhibition in test [1] is 31.6% (active); in test [3], 46.7% (inactive); in test [7] it was -27.5% (inactive); in test [8], -62% (inactive). The inhibition of aggregation in test [2] was 5.6% (inactive). The nuclei count was determined as 92.2% in test [2] and 71.3% in test [3]. Moreover, in test [4], the fluorescence slope is -0.128 (active). Also, in test [5], the NADPH fluorescence slope was 1.2e-05 (inactive). Moreover, the slope in test [6] is 0.00542 (inactive).
As for `CC(=O)c1c(C)[nH]c(C(=O)OCc2nnc(-c3ccccc3)o2)c1C`, the cell count in test [1] amounted to 757. For the same compound, the inhibition in test [1] is -7.8% (inactive); in test [3], -43.7% (inactive); in test [7] it was 14.6% (inactive); in test [8], 12.4% (inactive). In test [2], the inhibition of aggregation was -14.5% (inactive). Moreover, the nuclei count in test [2] was 122%; in test [3], 110%. The fluorescence slope in test [4] was -0.639 (inactive). Besides, the NADPH fluorescence slope in test [5] is 4.8e-05 (inactive). Further, the slope in test [6] is 0.00623 (inactive).
Consider `COc1ccc(C(O)Cn2c(=N)n(CCCN(C)C)c3ccccc32)cc1` (centres undefined), for which the cell count in test [1] was 569. For the same compound, the inhibition in test [1] was -12.9% (inactive); in test [3], -30.3% (inactive); in test [7], -10.7% (inactive); in test [8], -0.929% (inactive). Also, the inhibition of aggregation in test [2] is -27.4% (inactive). Besides, the nuclei count in test [2] was 85.7%; in test [3], 112%. The fluorescence slope in test [4] is -0.587 (inactive). Besides, the NADPH fluorescence slope in test [5] was 2.2e-05 (inactive). Also, the slope in test [6] was 0.00727 (inactive).
In the case of `CSc1nc(N2CCOCC2)c2ccccc2n1`, the cell count in test [1] was 730. Moreover, the inhibition in test [1] is -29.3% (inactive); in test [3] it was -56.6% (inactive); in test [7], 6.41% (inactive); in test [8], -10.5% (inactive). The inhibition of aggregation in test [2] was 13.4% (inactive). In addition, the nuclei count stood at 80.7% in test [2] and 114% in test [3]. The fluorescence slope in test [4] is -0.601 (inactive). The NADPH fluorescence slope in test [5] was -3.9e-05 (inactive). In addition, the slope in test [6] was 0.00469 (inactive).
For the compound `O=c1c2ccc(-c3nnc4n3-c3ccccc3SC4)cc2nc2n1CCCCC2`, the cell count in test [1] came to 473. In addition, the inhibition is -1.1% (inactive) in test [1], -41.6% (inactive) in test [3], 11.2% (inactive) in test [7] and 14.5% (inactive) in test [8]. Further, in test [2], the inhibition of aggregation was 9% (inactive). Also, the nuclei count in test [2] amounted to 111%; in test [3], 116%. Besides, the fluorescence slope in test [4] was -0.414 (inactive). In test [5], the NADPH fluorescence slope was -3.1e-05 (inactive). Also, in test [6], the slope was 0.00551 (inactive).
Take `CCOc1ccc(/C=N/n2cnnc2)cc1`: the cell count in test [1] was determined as 442. Besides, the inhibition was -2.2% (inactive) in test [1], 17.6% (inactive) in test [3], 8.22% (inactive) in test [7] and 20.1% (inactive) in test [8]. Further, the inhibition of aggregation in test [2] was -4.7% (inactive). Moreover, the nuclei count turned out to be 89.4% in test [2] and 117% in test [3]. In test [4], the fluorescence slope is -0.402 (inactive). In addition, the NADPH fluorescence slope in test [5] is -9.1e-05 (inactive). Besides, the slope in test [6] is 0.00521 (inactive).
Take `CC(=O)c1ccc(NC(=O)CCc2c(C)nc3ncnn3c2C)cc1`: the cell count in test [1] came to 363. Also, the inhibition is 0% (inactive) in test [1], -31.1% (inactive) in test [3], -9.29% (inactive) in test [7] and -11.6% (inactive) in test [8]. Further, the inhibition of aggregation in test [2] was 11.4% (inactive). The nuclei count in test [2] was 103%; in test [3] it was 113%. For the same compound, the fluorescence slope in test [4] is -0.498 (inactive). In test [5], the NADPH fluorescence slope was -2.9e-05 (inactive). Moreover, the slope in test [6] is 0.00573 (inactive).
Regarding `Cc1cccc(C)c1NC(=O)c1cc(S(=O)(=O)N2CCOCC2)ccc1F`, in test [1], the cell count amounted to 341. Further, the inhibition in test [1] was 10.3% (inactive); in test [3], -213% (inactive); in test [7], 11.2% (inactive); in test [8], 26.3% (inactive). Also, in test [2], the inhibition of aggregation was -3.7% (inactive). For the same compound, the results for the nuclei count in test [2] and in test [3] were 56.5% and 80.9%, respectively. For the same compound, the fluorescence slope in test [4] is -0.302 (inactive). The NADPH fluorescence slope in test [5] was -1e-05 (inactive). Moreover, the slope in test [6] was 0.00325 (inactive).
Regarding `COc1ccc2c(=O)c3c(=O)n(Cc4ccco4)c(-c4cc(OC)c(OC)c(OC)c4)nc3oc2c1`, the cell count in test [1] turned out to be 483. For the same compound, the inhibition in test [1] was -9.2% (inactive); in test [3], -11.9% (inactive); in test [7], 3.4% (inactive); in test [8], -1.04% (inactive). Also, the inhibition of aggregation in test [2] was -28.3% (inactive). Besides, the figures for the nuclei count in test [2] and in test [3] were 96.6% and 121%, respectively. Also, the fluorescence slope in test [4] is -0.525 (inactive). The NADPH fluorescence slope in test [5] was 5.6e-06 (inactive). Also, the slope in test [6] is 0.00457 (inactive).
For the compound `O=C(NCCSCc1ccco1)Nc1cccc(Cl)c1`, the cell count in test [1] worked out at 502. Also, the inhibition in test [1] was 3.6% (inactive); in test [3] it was -67.4% (inactive); in test [7] it was 2.33% (inactive); in test [8], -54.8% (inactive). Also, in test [2], the inhibition of aggregation is -7.7% (inactive). Moreover, the nuclei count in test [2] is 99.9%; in test [3] it was 115%. Besides, in test [4], the fluorescence slope was -0.673 (inactive). The NADPH fluorescence slope in test [5] was 1.6e-05 (inactive). In addition, the slope in test [6] was 0.0115 (inactive).
